Reference: PubChem BioAssay AID1671190 (National Center for Advancing Translational Sciences (NCATS), 2021)
Out of some 580,000 compounds screened, about 6,100 (1.1%) were called active. About 15% were inconclusive and are not listed. This excerpt belongs to a sample that is enriched for actives. Unmarked numbers belong to inactive results. Calls come from the whole dose curve; as a rule, active = well fitted inhibition curve with a large enough effect; inconclusive = small, poorly fitted or top-dose-only effect, or another doubt; inactive = no such curve, though single readings can be large or run the other way.

target: Polyunsaturated fatty acid lipoxygenase ALOX12 (Homo sapiens) (UniProt P18054); experiment: Primary qHTS assay for inhibitors of human arachidonate 12S-lipoxygenase (ALOX12): Round 2; details: purified 12hLO, xylenol orange hydroperoxide absorbance; series mostly up to 108 µM; activity change, negative = inhibition: at the top concentration
Sequence (P18054 whole entry, looked up): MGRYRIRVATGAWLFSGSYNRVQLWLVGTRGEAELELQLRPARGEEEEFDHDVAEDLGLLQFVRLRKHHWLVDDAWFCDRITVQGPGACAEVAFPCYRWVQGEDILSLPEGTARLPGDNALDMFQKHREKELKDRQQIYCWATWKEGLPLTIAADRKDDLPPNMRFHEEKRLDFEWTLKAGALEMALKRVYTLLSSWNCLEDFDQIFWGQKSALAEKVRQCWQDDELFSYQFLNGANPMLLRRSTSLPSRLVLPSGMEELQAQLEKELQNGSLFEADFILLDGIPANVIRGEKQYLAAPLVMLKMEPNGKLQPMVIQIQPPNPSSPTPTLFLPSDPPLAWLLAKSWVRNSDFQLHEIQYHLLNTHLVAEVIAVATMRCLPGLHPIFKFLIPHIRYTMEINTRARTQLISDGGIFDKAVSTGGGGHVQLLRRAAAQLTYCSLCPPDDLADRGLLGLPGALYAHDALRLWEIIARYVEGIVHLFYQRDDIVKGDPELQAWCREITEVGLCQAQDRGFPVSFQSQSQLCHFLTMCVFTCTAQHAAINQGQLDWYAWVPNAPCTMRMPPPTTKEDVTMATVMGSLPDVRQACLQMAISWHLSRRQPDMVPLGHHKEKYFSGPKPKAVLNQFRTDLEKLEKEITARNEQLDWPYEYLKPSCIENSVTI
Outline: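 Purified human 12hLO (150 nM final) in 25 mM Hepes, 0.01% Triton X-100, pH 7.0 was preincubated 15 min at room temperature with compound. Then 40 uM arachidonic acid was added, 30 min. Hydroperoxide was read by Fe-XO absorbance ratio 573/405 nm.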
% is set by controls: 0 for no effect and ±100 for the full control effect; potency is the fitted concentration of half-maximal effect.

SMILES	activity change, negative = inhibition	Potency
CC(C)(CNC(=O)c1ccccc1)CNC(=O)c1ccccc1	3.22%	–
COC(=O)C1=C(C)N(C)C(C)=C(C(=O)OC)C1c1cccc(Br)c1	34.3%	–
CCc1nnc(NS(=O)(=O)c2ccc(NC(=S)NC(=O)c3cccs3)cc2)s1	–	22.4 µM (active)
CCOc1ccc(C(=O)N2c3ccccc3NC(=O)C2CC(=O)Nc2cccc(C(F)(F)F)c2)cc1 (centres undefined)	-13.4%	–
CNC(NC(=O)c1ccc(C)cc1)C(Cl)(Cl)Cl (centres undefined)	3.19%	–
C/C(=N\NC(=O)c1cc2c(s1)CCC(C)C2)c1cccnc1 (centres undefined)	–	5.01 µM (active)
COc1cccc(-c2cc(NC(C)=O)c3ncc(-c4cccc(C(C)=O)c4)n3c2)c1	-5.38%	–
O=C(c1cccnc1)N(c1cc2sc(=O)oc2c2ccccc12)S(=O)(=O)c1ccccc1	–	15.8 µM (active)
COCCNc1cc(-c2c(C)noc2C)ncn1	–	39.8 µM (active)
COc1ccc(C2CCCCCN2C(=O)CCn2ncc(=O)c3ccccc32)cc1 (centres undefined)	1.87%	–
C/C(=N\NC(N)=S)c1cccnc1	-6.29%	–
CCC1(CC)Cc2ccccc2-c2nc(CCl)[nH]c(=O)c21	–	7.08 µM (active)
Cc1ccccc1Nc1nc(C(=O)NCCCN2CCOCC2)cs1	0.395%	–
O=C(NNC(=S)NC1CC2CCC1C2)c1ccc(Cl)cc1 (centres undefined)	0%	–
NC(=O)c1cccc(NC(=O)c2cccc3cccnc23)c1	-20.1%	–
N#CC1=C(N)OC2=C(C(=O)CCC2)C1c1ccc(-c2ccc(Cl)cc2Cl)o1 (centres undefined)	–	28.2 µM (active)
CC(=O)Nc1ccc(NC(=O)CSc2nnc(C3CC3)n2-c2ccccc2)cc1	14.7%	–
COc1ccc(C2C(C#N)=C(N)N(c3ncn[nH]3)C3=C2C(=O)CCC3)cc1 (centres undefined)	7.37%	–
C=CCNC(=O)N1CC[C@H]2CC(=O)N(c3ccccc3)CC[C@H]2C1	0.74% [at 176 µM]	–
CC(C)CCNC(=O)COC(=O)c1cc(-c2ccco2)nc2ccccc12	–	6.31 µM (active)
O=C(NCc1ccccn1)C1CCN(C(=O)c2ccc(C(F)(F)F)cc2)CC1	-3.02%	–
N#Cc1nc(-c2ccc(S(=O)(=O)N3CCOCC3)cc2)oc1NCCN1CCOCC1	1.66%	–
O=C(NS(=O)(=O)c1cccs1)[C@H]1O[C@@H](n2ccc(=O)[nH]c2=O)[C@H](O)[C@@H]1O	–	31.6 µM (active)
Cc1cc(C)nc(NS(=O)(=O)c2ccc(N/C=C\C(=O)c3cccs3)cc2)n1	-7.72%	–
CCC(=O)Nc1ccc2nnc(-c3ccc(C(=O)Nc4ccc(OC)cc4)cc3)n2c1	1.26%	–
O=C(COc1ccc2ccccc2c1)Nc1nc2n(n1)C(c1ccc(Cl)cc1)CC(=O)N2 (centres undefined)	-2.54%	–
COCCN1C(=O)C(=O)/C(=C(/O)c2ccc(S(=O)(=O)N3CCOCC3)cc2)C1c1ccc(OC)c(OC)c1 (centres undefined)	-19.4%	–

SMILES	activity change, negative = inhibition	Potency
CCC1CCCCN1C(=O)Cn1c(=O)n(CCCCCC(=O)NCc2ccccc2)c(=O)c2sccc21 (centres undefined)	-3.5%	–
O=C(CN1C(=O)CC2(CCCCC2)C1=O)c1c[nH]c2ccccc12	24.3%	–
O=C(c1cc2ccccc2oc1=O)N(Cc1ccccc1)c1cccc([N+](=O)[O-])c1	-8.8%	–
COCC1CN(C(C)=O)CC12CCN(C(=O)c1n[nH]c(=O)c3ccccc13)CC2 (centres undefined)	36.8%	–
CC(C)Oc1ccc(-c2cc(C(=O)NCc3ccncc3)c3ccccc3n2)cc1	2.41%	–
CCOC(=O)C(NS(=O)(=O)c1ccc(C)cc1)(C(F)(F)F)P(=O)(OCC(C)C)OCC(C)C (centres undefined)	–	39.8 µM (active)
NS(=O)(=O)c1ccc2nc(NC(=O)COc3ccccc3)sc2c1	2.54%	–
CC1(C)[C@H](O[C@H]2O[C@H](C(=O)O)[C@@H](O)[C@H](O)[C@H]2O[C@@H]2O[C@H](C(=O)O)[C@@H](O)[C@H](O)[C@H]2O)CC[C@@]2(C)[C@H]1CC[C@]1(C)[C@H]2C(=O)C=C2[C@H]3C[C@@](C)(C(=O)O)CC[C@]3(C)CC[C@]21C	–	8.63 µM (active)
CCN(CC)S(=O)(=O)c1ccc(-c2csc(-c3ccc(OC)c(OC)c3)n2)cc1	-13.9%	–
O=C(Nc1nc2c(s1)CCCC2)c1ccccc1F	–	inactive
Cc1cc(C)cc(NC(=O)COc2ncnc3ccccc23)c1	-13.6%	–
Cc1ccc(CN2CCN(c3nc4ccccc4o3)CC2CCO)cc1 (centres undefined)	15.7%	–
CCC(CO)Nc1nc2c(c(=O)n(C)c(=O)n2C)n1Cc1c(Cl)cccc1Cl (centres undefined)	-8.11%	–
Cc1[nH]c2ccccc2c1C(=O)C(C)Sc1ccc2c(c1)OCCCO2 (centres undefined)	–	14.1 µM (active)
COc1ccc(CN2CCC3(Cc4ccccc4CNC3=O)C2)cc1OC (centres undefined)	8.59% [at 6.33 µM]	–
CC(=O)OCC1(COC(C)=O)COCC(COC(C)=O)(COC(C)=O)C1=O	–	inactive
O=C(C(c1ccccc1)c1ccccc1)N(Cc1ccco1)C1CC1	-2.19%	–
CC1CCN(S(=O)(=O)c2ccc3c(ccc(=O)n3CC(=O)NCc3ccccn3)c2)CC1	18.9%	–
CC(C)c1ccc(OCC(=O)Nc2ccc(C(=O)N(C)C)cc2)cc1	4.6%	–
S=c1[nH]nc2c3c4c(sc3ncn12)CCCC4	–	0.562 µM (active)
COc1ccc(NC(C)=O)cc1NC(=O)c1nc(-c2ccccc2)oc1C	-6.87%	–
CCCn1c(SCC(=O)N2CCc3ccccc32)nnc1-c1ccncc1	-1.43%	–
COc1ccc(-c2cc(NC=O)c3ncc(-c4ccccc4)n3c2)cc1OC	-5.7%	–
O=C(CSc1ccc([N+](=O)[O-])cn1)Nc1ccc(N2CCOCC2)c(Cl)c1	-6.2%	–
COc1ccc2[nH]cc(CCNC(=O)CNc3nc(Cl)nc4nc[nH]c34)c2c1	-1.89%	–
CCn1nc(C(=O)Nc2ccccc2Oc2ccccc2)c2ccccc2c1=O	25.4%	–
CCC(=O)N1c2ccccc2NC2=C(C(=O)CC(C)(C)C2)C1c1cc(OC)ccc1OC (centres undefined)	9.28%	–
